This passage reports growth results from PubChem BioAssay (NCI).

About 83,000 compounds went through this panel and 20% of them were active in at least one assay; those are over-represented in the sample as a whole.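 Percent growth is the endpoint: 0 to 100 indicates growth inhibition (40 means 60% inhibition), 0 means no net growth, and negative values indicate cell death.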 Active and inactive are the calls of the source.

This experiment concerns HCT-116 colon. Kind of experiment: NCI-60 one-dose screen, 48 h (100 = growth as untreated, 0 = no growth, -100 = all killed). The conditions noted are these: 10 µM unless noted. On the procedure:
Growth inhibition of the HCT-116 human tumor cell line is measured as a screen for anti-cancer activity. Cells are grown in 96 well plates and exposed to the test compound for 48 hours. Compounds are tested at a single concentration, which is 10^-5 M for most compounds. The reported endpoint is percent growth (GI% or GIPRCNT), where numbers from 0 - 100% represent growth inhibition, and numbers from -100% - 0 represent cell death. For example, a value of 40 represents 60% growth inhibition. A value of 0 means no net growth occurred over the course of the experiment. A value of -40 indicates 40% of cells at the beginning of the experiment died by the end of the experiment. A value of -100 means all cells are dead at the end of the experiment.
NCI-60 Human Tumor Cell Lines Screen was performed using the standard one-dose NCI protocol, which is described in more detail at https://dtp.cancer.gov/discovery_development/nci-60/default.htm.
Compounds with GIPRCNT values below 10 were considered active. Activity score was based on GIPRCNT using the following formula: […]
Score is 0 for GIPRCNT values of 100 or above, 50 for GIPRCNT values of 0, and 100 for GIPRCNT values of -100.
Regarding `Cn1cc(-c2noc(-c3cn(C)c4ncccc34)n2)c2cc(Cl)ccc21`, the growth is 94.1% (inactive).
On to `CN(C)c1ccc(-c2ccc(-c3ccc(C(=N)N)cc3)s2)cc1`, for which the growth was -45.3% (active).
For the compound `CCCCCCCCCCCCCCCCCCNC(=S)N/N=C/c1ccc(OC)c(OC)c1`, the growth was 96.9% (inactive).
On to `Cc1ccc(-n2nc3n(/c2=N\C(=O)NS(=O)(=O)c2ccc(C)cc2)CCN3C2=NCCN2)cc1`, for which the growth was 87.3% (inactive).
Regarding `COc1ccc(/C=C2\N=C(Nc3ccccc3)N(NC(=O)c3ccccn3)C2=O)cc1`, the growth was 90.1% (inactive).
The result for `CCOC(=O)CC(c1ccccc1)C(C#N)c1ccccc1` (stereo not given) reads 92% (inactive).
In the case of `COc1ccc(/C=C/C(=C/c2c(O)[nH]c3cc(Br)ccc23)N=O)cc1`, the growth is 99.7% (inactive).
The result for `CCOc1ccc2sc(NS(=O)(=O)c3ccc(N)cc3)nc2c1` reads 110% (inactive); that for `O=C(NNc1ccc(-c2ccccc2)nn1)c1ccccc1`, 91.3% (inactive).
Turning to `CCOC(=O)C(c1ccccc1)N1C(=O)c2ccccc2C1=O` (stereo not given), the growth was 98.5% (inactive).
The result for `CC1(C)C(=O)/C(=C\c2ccco2)C[C@]2(C)[C@H]3CC=C4[C@@H]5C[C@](C)(C(=O)O)CC[C@]5(C)CC[C@@]4(C)[C@]3(C)CC[C@@H]12` reads -67% [100 µM] (active).
Turning to `COc1ccc2c(c1)c(-c1noc(-c3cn(C)c4ncc(F)cc34)n1)cn2C`, the growth is 80.7% (inactive).
The result for `CCOC(=O)CCC[P+](c1ccccc1)(c1ccccc1)c1ccccc1` reads 63.4% (inactive); that for `COc1ccc(/C=C(/C2=NCCN2)n2ccc3ccccc32)cc1`, 83% (inactive); that for `CCOC(=O)c1nn(C2CCCCO2)c2ccc(NC(=O)CSc3nc4ccccc4c(=O)[nH]3)cc12` (stereo not given), 101% (inactive).
As for `CCOC(=O)c1nn(C2CCCCO2)c2ccc(NC(=O)CN3CCCC3)cc12` (stereo not given), the growth was 89.9% (inactive).
Turning to `COC(=O)C(=Cc1ccccc1[N+](=O)[O-])C(=O)OC`, the growth is 6.83% (active).
Turning to `C[C@H]1[C@H](C)CC[C@]2(COC(=O)CCC(=O)O)CC[C@]3(C)C(=CC[C@@H]4[C@@]5(C)CCCNC(C)(C)[C@@H]5CC[C@]43C)[C@H]12`, the growth is 40.5% [100 µM] (inactive).
For the compound `COc1cc2c(c(OC)c1OC)-c1ccc(NNC(N)=S)c(=O)cc1[C@@H](NC(C)=O)CC2`, the growth is 2.28% (active).
As for `C=C(C)[C@@H]1CC[C@]2(C(N)=O)CC[C@]3(C)[C@H](CC[C@@H]4[C@@]5(C)CC[C@H](O)C(C)(C)[C@@H]5CC[C@]43C)[C@@H]12`, the growth was -24.8% [100 µM] (active).
In the case of `CC(C)OC(=O)Nc1cc(F)ccc1F` it was 105% (inactive); in that of `Cc1ccc2c(n1)C(=O)C(Cl)=C(Nc1ccc(N3CCN(C)CC3)cc1)C2=O`, -64.9% (active).
As for `CN(C)CCCNc1nc(-c2cccc(C(Cl)(Cl)Cl)c2)nc(C(Cl)(Cl)Cl)n1`, the growth was 92.9% (inactive).
`Cc1ccc(C2=C/C(=C/c3ccc(Br)cc3)C(=O)N2CCc2ccc(S(N)(=O)=O)cc2)cc1`: the growth is 95.2% (inactive).
As to `COC(=O)[C@]1(C)CC[C@]2(C)CC[C@]3(C)C(=CC(=O)[C@@H]4[C@@]5(C)CCC(=O)NC(C)(C)[C@@H]5CC[C@]43C)[C@@H]2C1`, the growth was -72.5% [100 µM] (active).
As for `COCc1nc2ccccc2[nH]1`, the growth is 99.9% (inactive).
Take `CCN(CC)CCS(=O)(=O)CCNc1ccnc2cc(Cl)ccc12`: the growth is 6.59% (active).
Take `Cc1ccc(NC(=S)/N=c2/n(-c3ccccc3)nc3n2CCN3C2=NCCN2)cc1`: the growth was 48.6% (inactive).
As for `Nc1nc(N)c2c(n1)NC(c1ccc(F)cc1)C1CCc3ccccc3C1=N2` (stereo not given), the growth was 31.9% (inactive).
Take `Fc1cc2[nH]ncc2c2c3c(c(-c4cn[nH]c4C(F)(F)F)nc12)C1CCC3C1` (stereo not given): the growth is 1.87% (active).
As for `Cc1nn(-c2ccccc2)c(N2CCOCC2)c1-c1nc2ccc([N+](=O)[O-])cc2[nH]1`, the growth was 97.8% (inactive).
As for `O=C1NC(=O)C(Cc2ccccc2)(Cc2ccccc2)N1`, the growth is 90.9% (inactive).
With `COc1ccc(C(=O)CSc2nnc(-c3cc(-c4ccccc4)nc4ccccc34)o2)cc1`, the growth was 101% (inactive).
On to `CCOC(=O)C(=Cc1ccccc1[N+](=O)[O-])C(=O)OCC`, for which the growth is 7.82% (active).
For `O=C(O)c1cn(C2CC2)c2cc(N3CCN(Cc4cc(Cl)ccc4O)CC3)c(F)cc2c1=O`, the growth was 72.3% (inactive).
Regarding `CCC(C)[C@H](NC(=O)NC(=O)NC(=O)CI)C(=O)OC` (stereo not given in full), the growth is 65.2% (inactive).
In the case of `CCCCCCCCCCCCCCNC(=O)Nc1ccc(Cl)c(Cl)c1`, the growth is 23.6% (inactive).
In the case of `COc1ccc2nc3ccccc3c(NCCNCCO)c2c1` it was -36.5% (active); in that of `C#CCOc1ccc(C2=NN(CC3CC3)C3N=C(Cl)c4ncn(CC5CC5)c4N23)cc1OCC#C` (stereo not given), 80.5% (inactive).
Turning to `O=C(Nc1cccc2cccnc12)c1cc(C(=O)c2ccc(Cl)cc2)n2ccc(-c3ccncc3)cc12`, the growth is 101% (inactive).
